# For some of these results: Measured potencies and affinities stand elsewhere. Active and inactive are the calls of the source.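 Rule for the calls, unless noted: active = membrane potential signal rise above negative control mean plus 3 SD in both duplicates, also active in the earlier TRPC4 screen; inactive = the rest.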
# Key:
# [1] = system: TRPC4 beta (transient receptor potential cation channel C4), mouse; assay: TRPC4 cation channel opening, retest – cell-based, Fluo4 calcium, HEK293 TRPC4beta/mu-opioid, duplicates, 10 µM, confirmation (AID 2426;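 active = fluorescence ratio normalized to control raised more than 50% in primary screen plus both repeat runs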); details: Fluo4 calcium fluorescence, at 10 µM; hits give high values
# [2] = system: transient receptor potential cation channel C4 beta (TRPC4), mouse; assay: TRPC4 cation channel opening, second retest – cell-based, second round, Fluo4, HEK293 TRPC4beta/mu-opioid, 1 µM, confirmation (AID 2461;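 active = primary screen active and over 50% activation in each of two duplicate runs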); details: Fluo4 calcium fluorescence, at 1 µM; hits give high values
# [3] = system: TRPC4 (transient receptor potential cation channel C4 beta), mouse; assay: potentiation of DAMGO EC20 TRPC4 response – cell-based, second round, Fluo-4, HEK293 TRPC4beta/mu-opioid, 1 µM, confirmation (AID 2554;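 active = primary screen hit whose fluorescence ratio, in both repeats, exceeds the weak agonist control mean by 3 SD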); details: DAMGO EC20, Fluo-4 calcium flux, at 1 µM; hits give high values
# [4] = system: TRPC4 beta (transient receptor potential cation channel C4), mouse; assay: potentiation of DAMGO EC20 TRPC4 response – cell-based, Fluo-4, HEK293 TRPC4beta/mu-opioid, confirmation (AID 2555;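 active = primary screen hit whose calcium fluorescence ratio, in both repeats, exceeds the weak agonist control mean by 3 SD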); details: DAMGO EC20, Fluo-4 calcium flux, at 10 µM; hits give high values
# [5] = biological target: Short transient receptor potential channel 4 (Mus musculus) (UniProt Q9QUQ5); assay: blockers of DAMGO-evoked TRPC4 calcium flux – cell-based, Fluo4, HEK293 TRPC4beta/mu-opioid, confirmation (AID 2636;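 active = calcium signal cut by more than 3 SD below the full-agonist control yet still positive, in both repeats and the earlier primary screen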); details: at 10 µM; hits give high values
# Sequence of Short transient receptor potential channel 4 (Mus musculus) (Q9QUQ5 whole entry, looked up): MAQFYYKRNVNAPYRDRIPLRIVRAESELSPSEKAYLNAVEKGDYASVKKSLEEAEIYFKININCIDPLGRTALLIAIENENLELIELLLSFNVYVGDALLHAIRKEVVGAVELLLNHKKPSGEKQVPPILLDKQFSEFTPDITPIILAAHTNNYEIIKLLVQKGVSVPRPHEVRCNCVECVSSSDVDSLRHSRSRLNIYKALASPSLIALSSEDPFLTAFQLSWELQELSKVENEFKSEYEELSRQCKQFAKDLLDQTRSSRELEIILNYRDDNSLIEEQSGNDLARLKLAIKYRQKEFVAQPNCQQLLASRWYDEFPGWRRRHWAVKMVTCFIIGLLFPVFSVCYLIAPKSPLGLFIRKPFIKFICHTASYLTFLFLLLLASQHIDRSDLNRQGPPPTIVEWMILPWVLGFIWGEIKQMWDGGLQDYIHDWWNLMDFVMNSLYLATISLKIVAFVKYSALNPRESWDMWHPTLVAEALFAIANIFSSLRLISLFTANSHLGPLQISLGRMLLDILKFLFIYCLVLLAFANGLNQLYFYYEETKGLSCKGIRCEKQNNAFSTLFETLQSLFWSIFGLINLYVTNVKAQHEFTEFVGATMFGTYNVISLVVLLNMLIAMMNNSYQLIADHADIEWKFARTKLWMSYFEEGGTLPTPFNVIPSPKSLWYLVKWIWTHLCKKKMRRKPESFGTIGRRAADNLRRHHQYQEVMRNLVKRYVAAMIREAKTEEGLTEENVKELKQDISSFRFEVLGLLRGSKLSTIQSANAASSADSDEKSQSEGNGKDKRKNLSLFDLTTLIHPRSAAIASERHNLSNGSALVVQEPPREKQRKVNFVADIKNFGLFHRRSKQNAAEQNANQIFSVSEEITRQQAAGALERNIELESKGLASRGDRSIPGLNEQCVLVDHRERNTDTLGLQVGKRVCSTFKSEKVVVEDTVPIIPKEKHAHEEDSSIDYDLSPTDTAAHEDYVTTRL
# [6] = biological target: Short transient receptor potential channel 4 (Mus musculus) (UniProt Q9QUQ5); assay: blockers of DAMGO-evoked TRPC4 calcium flux – cell-based, second round, Fluo4, HEK293 TRPC4beta/mu-opioid, 1 µM, confirmation (AID 2637;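 active = calcium signal ratio cut to more than 3 SD under the fully stimulated control mean yet still positive, in both repeats and the primary screen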;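 for inhibition: percent of integrated ratio relative to wells lacking test compound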); details: at 1 µM; hits give high values
# [7] = biological target: Short transient receptor potential channel 4 (Mus musculus) (UniProt Q9QUQ5); assay: calcium entry via TRPC4 opening agents – cell-based, HEK293 TRPC4/mu-opioid, Fluo-4 calcium, dose response (AID 434937;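 active = primary screen activator hit with a dose response curve and TRPC4 channel activation at any tested dose; inactive = no activation, no dose response, or not a primary hit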)
# [8] = biological target: Short transient receptor potential channel 4 (Mus musculus) (UniProt Q9QUQ5); assay: potentiation of DAMGO-evoked TRPC4 calcium signal – cell-based, HEK293 TRPC4/mu-opioid, Fluo-4 calcium, EC20 DAMGO, dose response (AID 434941;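 active = earlier screen potentiator hit that boosts the TRPC4 ion channel at some dose, with a dose response; inactive = no potentiation, no dose response, or not a prior hit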;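 note: calcium entry triggered by an EC20 dose of DAMGO at the co-expressed mu-opioid receptor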)
# [9] = biological target: Short transient receptor potential channel 6 (Mus musculus) (UniProt Q61143); assay: TRPC6 blockade by TRPC4 inhibitor hits – cell-based, HEK293, membrane potential dye, duplicate, selectivity assay for TRPC4 inhibitor project, confirmation (AID 434948;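 active = active in primary screen and both duplicates, each dropping signal beyond three positive-control SD with fluorescence still positive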); details: HEK293 TRPC6, membrane potential dye fluorescence, at 10 µM, stimulated with maximal-effect acetylcholine; hits give high values
# Sequence of Short transient receptor potential channel 6 (Mus musculus) (Q61143 whole entry, looked up): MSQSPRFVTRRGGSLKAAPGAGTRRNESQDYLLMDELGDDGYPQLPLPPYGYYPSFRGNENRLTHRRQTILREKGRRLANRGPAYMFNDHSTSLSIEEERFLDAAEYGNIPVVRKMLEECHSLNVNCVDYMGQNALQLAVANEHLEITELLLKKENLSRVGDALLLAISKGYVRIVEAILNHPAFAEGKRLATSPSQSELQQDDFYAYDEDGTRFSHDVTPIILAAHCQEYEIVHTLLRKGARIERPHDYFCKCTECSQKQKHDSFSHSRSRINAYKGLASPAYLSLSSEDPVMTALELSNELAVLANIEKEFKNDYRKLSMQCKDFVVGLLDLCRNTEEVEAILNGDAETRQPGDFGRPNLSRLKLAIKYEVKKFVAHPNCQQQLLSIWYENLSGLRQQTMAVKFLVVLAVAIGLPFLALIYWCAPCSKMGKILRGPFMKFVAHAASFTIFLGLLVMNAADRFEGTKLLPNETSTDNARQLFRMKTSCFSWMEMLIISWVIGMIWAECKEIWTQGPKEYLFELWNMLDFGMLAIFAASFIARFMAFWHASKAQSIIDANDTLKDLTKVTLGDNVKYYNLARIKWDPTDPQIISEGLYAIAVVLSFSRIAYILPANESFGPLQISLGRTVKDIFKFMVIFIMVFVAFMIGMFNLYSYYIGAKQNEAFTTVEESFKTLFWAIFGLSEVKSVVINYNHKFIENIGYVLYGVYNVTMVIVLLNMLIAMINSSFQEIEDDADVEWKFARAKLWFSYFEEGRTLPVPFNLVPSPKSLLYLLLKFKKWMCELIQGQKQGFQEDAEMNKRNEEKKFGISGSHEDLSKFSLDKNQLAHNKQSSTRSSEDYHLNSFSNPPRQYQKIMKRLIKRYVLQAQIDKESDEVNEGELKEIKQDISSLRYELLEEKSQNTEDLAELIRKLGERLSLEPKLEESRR
# [10] = biological target: Short transient receptor potential channel 6 (Mus musculus) (UniProt Q61143); assay: TRPC6 opening by TRPC4 activator hits – cell-based, HEK293, membrane potential dye, duplicate, selectivity assay for TRPC4 activator project, confirmation (AID 434950); details: HEK293 TRPC6, membrane potential fluorescence, at 10 µM; activation: hits give high values; outcome: activation;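 for activation: 0% = buffer only wells and 100% = acetylcholine maximal-effect wells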
# [11] = biological target: Short transient receptor potential channel 6 (Mus musculus) (UniProt Q61143); assay: positive modulators of mouse TRPC6 channel – HEK293 cells, membrane potential dye, duplicate, selectivity assay for TRPC4 potentiator project, confirmation (AID 434952;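 active = compound raising the membrane signal above positive-control mean plus 3 SD in both repeats, and a primary screen hit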); details: HEK293 TRPC6, membrane potential dye fluorescence, at 10 µM, maximal acetylcholine added after compound; hits give high values
# [12] = biological target: Short transient receptor potential channel 4 (Mus musculus) (UniProt Q9QUQ5); assay: calcium flux activators in TRPC4/5HT1a cells, counter-screen for TRPC4 activator project, cell-based, second counter screen, HEK293 TRPC4/5HT1a, Fluo-4 (AID 434977;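 active = calcium signal rise above buffer-control mean plus 5 SD in both duplicates, and also a hit in the primary screen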); details: Fluo-4 calcium flux, at 10 µM; hits give high values
# [13] = serotonin-gated TRPC4 signal block – cell-based, second counter screen, HEK293 TRPC4/5HT1a, Fluo-4, counter-screen for TRPC4 inhibitor project, confirmation (AID 434978;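 active = primary screen active whose calcium signal fell more than 3 SD beyond the full-serotonin control mean in both duplicate plates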;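 for outcome: serotonin given first at submaximal then at maximal dose after compound preincubation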); details: Fluo-4 calcium flux, at 10 µM, serotonin added to trigger calcium flux; hits give high values
# [14] = system: TRPC4 (mouse), co-expressed with 5HT1a in HEK293; assay: enhancement of serotonin-evoked TRPC4 response – cell-based, second counter screen, HEK293 TRPC4/5HT1a, Fluo-4, counter-screen for TRPC4 potentiator project, confirmation (AID 434979;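 active = signal rise over 3 SD above mean of control wells given weak agonist, in both repeats and first screen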); details: Fluo-4 calcium flux, at 10 µM, serotonin added at its EC20 dose; hits give high values
# [15] = nonspecific calcium rise without TRPC4 – cell-based, HEK293 mu-opioid receptor line, counter-screen for TRPC4 activator project, confirmation (AID 449723;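 active = hit in primary screen, with calcium signal over 5 SD above buffer well mean in both duplicates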;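 note: counter screen cells carry the mu-opioid receptor alone and lack TRPC4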); details: HEK293 mu-opioid cells, Fluo-4 calcium fluorescence, at 10 µM; hits give high values
# [16] = nonspecific potentiation of DAMGO calcium response – cell-based, HEK293 mu-opioid receptor line, counter-screen for TRPC4 allosteric potentiator project, confirmation (AID 449724;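 active = calcium signal rise more than 3 SD above the low-dose agonist control mean, in both duplicate plates and the primary screen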); details: HEK293 mu-opioid receptor cells, Fluo-4 calcium flux, at 10 µM, compound added before EC20 DAMGO stimulus; hits give high values
Structure (SMILES),outcome [1],outcome [2],outcome [3],outcome [4],inhibition [5],outcome [6],outcome [7],outcome [8],outcome [9],outcome [10],outcome [11],outcome [12],outcome [13],outcome [14],outcome [15],outcome [16],inhibition [13],inhibition [6],activation [10]
CCOC(=O)C1(CCc2ccccc2)CCN(Cc2ccccn2)CC1,inactive,inactive,inactive,inactive,88% (active),inactive,inactive,inactive,inactive,inactive,inactive,inactive,inactive,inactive,inactive,inactive,,,
COc1ccc(C(=O)Nc2nc(-c3cccs3)cs2)cc1,inactive,inactive,inactive,inactive,85% (active),inactive,inactive,inactive,inactive,inactive,inactive,inactive,,inactive,inactive,inactive,36.4% (active),,
O=C(CSc1nc(=O)n(CCN2CCOCC2)c2c1CCC2)Nc1ccc(OC(F)(F)F)cc1,inactive,inactive,inactive,inactive,69% (active),inactive,inactive,inactive,inactive,inactive,inactive,inactive,inactive,inactive,inactive,inactive,,,
Cc1ccc(NC(=O)CN2CCc3ccccc3C2)cc1S(=O)(=O)N1CCOCC1,inactive,inactive,inactive,inactive,92% (active),,inactive,inactive,inactive,,inactive,inactive,inactive,inactive,inactive,inactive,,46% (active),30.5% (active)
O=C1/C(=C/c2ccccc2Cl)SC(=S)N1CCCC(=O)N(CCO)c1ccccc1,inactive,inactive,inactive,inactive,83% (active),,inactive,inactive,inactive,inactive,inactive,inactive,,inactive,inactive,inactive,24.9% (active),50% (active),
COC(=O)c1ccc(CSc2nc3ccccc3c(=O)n2CC(C)C)o1,inactive,inactive,inactive,inactive,82% (active),,inactive,inactive,inactive,inactive,inactive,inactive,,inactive,inactive,inactive,39.8% (active),41% (active),
CCCCn1c(SCC(=O)OCC)nc2c(sc(=S)n2-c2ccccc2OC)c1=O,inactive,inactive,inactive,inactive,94% (active),inactive,inactive,inactive,inactive,inactive,inactive,inactive,,inactive,inactive,inactive,14% (active),,
